We go through 15 compounds from PubChem BioAssay (NCI).

Some test systems named below: SR leukemia; OVCAR-8 ovarian; OVCAR-5 ovarian; OVCAR-4 ovarian; IGROV1 ovarian; OVCAR-3 ovarian; HS 578T breast; NCI/ADR-RES ovarian; SK-OV-3 ovarian; RPMI-8226 leukemia.
What all share (experiment): NCI-60 one-dose screen, 48 h (100 = growth as untreated, 0 = no growth, -100 = all killed)
What all share (details): 10 µM unless noted

Where “and” joins values, the source holds several entries; their conditions need not be identical. Equal entries are not always repeated. About 83,000 compounds went through this panel and 20% of them were active in at least one assay; those are over-represented in the sample as a whole.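 Step 1: grow cells in 96-well plates. Step 2: add test compound at a single concentration. Step 3: incubate 48 h. Step 4: record percent growth.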 Calls of active or inactive are those of the source. Rule for the calls: active = growth percent below 10; inactive = the rest.

Take `Nc1cc2c(cc1N)-c1ccccc1C2`: the growth in the assay on SR leukemia is 71.1% (inactive) and 90.7% (inactive); in the assay on OVCAR-8 ovarian, 88.9% (inactive) and 89.5% (inactive); in the assay on OVCAR-5 ovarian it was 122% (inactive) and 109% (inactive); in the assay on OVCAR-4 ovarian, 99.5% (inactive) and 107% (inactive); in the assay with IGROV1 ovarian, 58.3% (inactive) and 79.2% (inactive); in the assay on OVCAR-3 ovarian, 98.6% (inactive) and 97.7% (inactive). The growth is 104% (inactive) with HS 578T breast; 89.4% (inactive) and 90.2% (inactive) in the assay on NCI/ADR-RES ovarian.

Take `O=C(O)C1(C(=O)O)CCC1.[NH2-].[NH2-].[Pt+2]`: the growth was 122% (inactive) and 50.7% (inactive) with SR leukemia; 102% (inactive) in the assay on OVCAR-8 ovarian; 97.6% (inactive) and 83.7% (inactive) in the assay with OVCAR-5 ovarian; 109% (inactive) and 92.2% (inactive) in the assay with OVCAR-4 ovarian; 104% (inactive) and 107% (inactive) with SK-OV-3 ovarian; 95.6% (inactive) in the assay on IGROV1 ovarian. The growth in the assay on OVCAR-3 ovarian was 117% (inactive) and 105% (inactive); with HS 578T breast it was 105% (inactive) and 112% (inactive); with NCI/ADR-RES ovarian, 103% (inactive) and 99.7% (inactive).

On to `CC(O)Cn1cnc2c1c(=O)n(C)c(=O)n2C` (configuration not stated), for which the growth in the assay on OVCAR-8 ovarian was 97.6% (inactive); with OVCAR-5 ovarian it was 125% (inactive); with OVCAR-4 ovarian it was 96.5% (inactive); in the assay with IGROV1 ovarian, 90.6% (inactive); in the assay with OVCAR-3 ovarian, 108% (inactive); in the assay with NCI/ADR-RES ovarian, 112% (inactive).

For `O=S(=O)(Nc1ccccc1)C1CCCCC1`, the growth was 92.1% (inactive) and 90.5% (inactive) in the assay on SR leukemia; 110% (inactive) and 108% (inactive) in the assay on OVCAR-8 ovarian; 107% (inactive) and 104% (inactive) with OVCAR-5 ovarian; 108% (inactive) and 117% (inactive) in the assay on OVCAR-4 ovarian; 107% (inactive) and 103% (inactive) with SK-OV-3 ovarian; 105% (inactive) and 127% (inactive) with IGROV1 ovarian. Also, the growth is 111% (inactive) and 104% (inactive) in the assay with OVCAR-3 ovarian; 123% (inactive) and 108% (inactive) with HS 578T breast; 112% (inactive) and 105% (inactive) in the assay on NCI/ADR-RES ovarian.

For the compound `CC(=O)c1ccccc1O`, the growth was 79% (inactive) in the assay with SR leukemia; 112% (inactive) and 101% (inactive) and 105% (inactive) in the assay on OVCAR-8 ovarian; 102% (inactive) and 98.4% (inactive) and 116% (inactive) in the assay on OVCAR-5 ovarian; 110% (inactive) and 107% (inactive) and 111% (inactive) in the assay with OVCAR-4 ovarian; 114% (inactive) and 102% (inactive) and 101% (inactive) in the assay on SK-OV-3 ovarian; 102% (inactive) and 105% (inactive) and 101% (inactive) in the assay with IGROV1 ovarian. In addition, the growth was 114% (inactive) and 109% (inactive) and 106% (inactive) with OVCAR-3 ovarian; 95.7% (inactive) and 109% (inactive) and 98.9% (inactive) in the assay with HS 578T breast; 100% (inactive) and 98.6% (inactive) and 103% (inactive) in the assay with NCI/ADR-RES ovarian.

Take `O=C(O)C1C2C=CC(C2)C1C(=O)O` (configuration not stated): the growth is 108% (inactive) and 36.9% (inactive) and 94.8% (inactive) in the assay on SR leukemia; 103% (inactive) and 27.9% (inactive) in the assay on OVCAR-8 ovarian; 102% (inactive) and 35.6% (inactive) and 98.9% (inactive) in the assay on OVCAR-5 ovarian; 99.2% (inactive) and 106% (inactive) in the assay with OVCAR-4 ovarian; 95.2% (inactive) and 25.2% (inactive) and 106% (inactive) in the assay with IGROV1 ovarian; 113% (inactive) and 41.1% (inactive) and 108% (inactive) with OVCAR-3 ovarian. Also, the growth is 102% (inactive) and 105% (inactive) in the assay with HS 578T breast; 104% (inactive) and 112% (inactive) and 118% (inactive) in the assay on NCI/ADR-RES ovarian.

As to `CCN(CC)CCC(CNc1ccnc2cc(Cl)ccc12)c1ccc(OC)cc1` (configuration not stated), the growth in the assay on SR leukemia was -26% (active) and -16.4% (active); with OVCAR-8 ovarian, 63.6% (inactive) and 46% (inactive); with OVCAR-5 ovarian it was 76.1% (inactive) and 89.4% (inactive); in the assay with OVCAR-4 ovarian, 29.8% (inactive) and 47.4% (inactive); in the assay on SK-OV-3 ovarian, 92.7% (inactive) and 78.5% (inactive); with IGROV1 ovarian it was 52.3% (inactive) and 38% (inactive). For the same compound, the growth with OVCAR-3 ovarian was 84.3% (inactive) and 80.9% (inactive); in the assay on HS 578T breast, 74% (inactive); in the assay on NCI/ADR-RES ovarian, 76.7% (inactive) and 72.8% (inactive).

Turning to `O=C(CN1CCOCC1)N1CCOCC1`, the growth is 94.5% (inactive) and 97.8% (inactive) in the assay with SR leukemia; 109% (inactive) and 104% (inactive) with OVCAR-8 ovarian; 115% (inactive) and 91.5% (inactive) with OVCAR-5 ovarian; 113% (inactive) and 114% (inactive) in the assay with OVCAR-4 ovarian; 110% (inactive) and 96.3% (inactive) in the assay on SK-OV-3 ovarian; 117% (inactive) and 115% (inactive) in the assay on IGROV1 ovarian. For the same compound, the growth with OVCAR-3 ovarian is 115% (inactive) and 128% (inactive); with HS 578T breast, 111% (inactive) and 106% (inactive); in the assay with NCI/ADR-RES ovarian it was 107% (inactive) and 114% (inactive).

`CC(/C=N/N1C(=O)c2ccccc2C1=O)c1ccccc1` (configuration not stated): the growth was 97.9% (inactive) in the assay on RPMI-8226 leukemia; 101% (inactive) in the assay with OVCAR-8 ovarian; 103% (inactive) in the assay with OVCAR-5 ovarian; 112% (inactive) with OVCAR-4 ovarian; 108% (inactive) with SK-OV-3 ovarian; 98.6% (inactive) in the assay on IGROV1 ovarian. The growth was 113% (inactive) in the assay on OVCAR-3 ovarian, 119% (inactive) in the assay on HS 578T breast and 113% (inactive) in the assay on NCI/ADR-RES ovarian.

With `Cc1cccc(/C=C\C(=O)c2ccc(Cl)cc2)c1`, the growth in the assay on SR leukemia was 36% (inactive) and 3.37% (active); in the assay on OVCAR-8 ovarian, 101% (inactive) and 100% (inactive); in the assay with OVCAR-5 ovarian, 93.5% (inactive) and 98.5% (inactive); with OVCAR-4 ovarian, 89.1% (inactive) and 103% (inactive); in the assay with SK-OV-3 ovarian, 108% (inactive) and 104% (inactive); with IGROV1 ovarian, 101% (inactive) and 92.7% (inactive). Also, the growth in the assay with OVCAR-3 ovarian is 96.6% (inactive) and 101% (inactive); in the assay on HS 578T breast it was 112% (inactive) and 102% (inactive); in the assay with NCI/ADR-RES ovarian, 101% (inactive) and 99.2% (inactive).

As for `Cc1cc(O)c2c(c1)C(=O)c1cc(O)cc(O)c1C2=O`, the growth was 108% (inactive) and 86% (inactive) in the assay on SR leukemia; 92.7% (inactive) in the assay with OVCAR-8 ovarian; 68% (inactive) and 95.6% (inactive) in the assay with OVCAR-5 ovarian; 55% (inactive) and 68.5% (inactive) in the assay on OVCAR-4 ovarian; 102% (inactive) and 84.8% (inactive) in the assay with SK-OV-3 ovarian; 65.9% (inactive) and 101% (inactive) with IGROV1 ovarian. Further, the growth in the assay on OVCAR-3 ovarian was 84.1% (inactive) and 95.9% (inactive); in the assay with HS 578T breast, 89.7% (inactive) and 88.9% (inactive); in the assay with NCI/ADR-RES ovarian, 91.6% (inactive) and 101% (inactive).

As to `Oc1ccccc1C=NCC1CCC(CN=Cc2ccccc2O)CC1` (configuration not stated), the growth was 69.4% (inactive) with SR leukemia; 79.9% (inactive) with OVCAR-8 ovarian; 67.6% (inactive) in the assay with OVCAR-5 ovarian; 116% (inactive) in the assay with OVCAR-4 ovarian; 95% (inactive) in the assay on SK-OV-3 ovarian; 68.1% (inactive) in the assay with IGROV1 ovarian. Also, the growth in the assay with OVCAR-3 ovarian is 116% (inactive); in the assay with HS 578T breast, 114% (inactive); with NCI/ADR-RES ovarian, 80.4% (inactive).

As for `Oc1ccccc1/C=N\NC(=S)N/N=C/c1ccccc1O`, the growth in the assay on SR leukemia is 20% (inactive) and 21.9% (inactive); in the assay with OVCAR-8 ovarian, 35.6% (inactive) and 23.4% (inactive); in the assay with OVCAR-5 ovarian it was 59.2% (inactive) and 59.6% (inactive); in the assay with OVCAR-4 ovarian it was 25.7% (inactive); in the assay on SK-OV-3 ovarian, 46.5% (inactive) and 58.9% (inactive); in the assay with IGROV1 ovarian it was 20.9% (inactive) and 34.5% (inactive). In addition, the growth with OVCAR-3 ovarian is 14.1% (inactive) and 23% (inactive); in the assay with HS 578T breast it was 98.4% (inactive) and 73.4% (inactive); with NCI/ADR-RES ovarian it was 13.5% (inactive) and 19.6% (inactive).

Turning to `CC1(C)C2CCC1(CS(=O)(=O)O)C(=O)C2` (configuration not stated), the values for the growth in the assay with OVCAR-4 ovarian and in the assay on HS 578T breast were 95.1% (inactive) and 112% (inactive), respectively.

Regarding `Fc1ccccc1Nc1n[nH]c(=S)s1`, the growth in the assay with RPMI-8226 leukemia is 110% (inactive); with OVCAR-8 ovarian, 103% (inactive); with OVCAR-5 ovarian it was 99.2% (inactive); with OVCAR-4 ovarian it was 122% (inactive); in the assay with IGROV1 ovarian, 126% (inactive); with OVCAR-3 ovarian it was 107% (inactive). Besides, the growth is 107% (inactive) with HS 578T breast and 115% (inactive) in the assay with NCI/ADR-RES ovarian.
